Screening data as filed in PubChem.
A selection: hits, their analogues and other compounds. The true share with any hit is near 3.6%.
BJeLR lethal: MLPCN primary cell-based screen for lethality selective to Ras in HRASV12 cells; BJeLR (HRASV12) viability, CellTiter-Glo ATP luminescence, 48 h; inhibition, % (concentration not given with the values); actives 0.17% (n = 300,000); AID 1554, 2009; in the data active = inhibition above about 50%; inconclusive = no clear call, values can overlap the other calls
Autofluor counter: flagged as autofluorescent in microsphere protease counterscreen | actives 3.1% (n = 360,000) | AID 624483 | fluorescence intensity (test concentration not listed) | compound autofluorescence counterscreen, microsphere flow cytometry; active compounds read high; in the data active = fluorescence intensity above about 16000; inconclusive = no clear call, values can overlap the other calls
BoNT F protease: BoNT/F light chain protease inhibitors, primary screen, biochemical, flow cytometry, MLPCN library | AID 588497, 2011 | actives 0.22% (n = 360,000) | inhibition, % at 10 µM | Multiplex microsphere protease cleavage assay; in the data active = inhibition above about 35%, passing the limit was not always enough; inconclusive = no clear call, values can overlap the other calls; note: plate controls were buffer without enzyme for full effect and enzyme alone for no effect
BoNT A protease: BoNT/A light chain protease inhibitors, primary screen, biochemical, flow cytometry, MLPCN library. multiplex microsphere protease substrate cleavage. Botulinum neurotoxin type A light chain protease (Clostridium botulinum A str. ATCC 3502). inhibition, % at 10 µM. actives 0.17% (n = 360,000); note: plate controls were buffer without enzyme for full effect and enzyme alone for no effect
SARS 3CLpro inh: SARS-CoV 3CLpro protease inhibitors, primary screen, biochemical, quenched FRET; inhibition, % at 6 µM; recombinant SARS-CoV 3CLpro, quenched FRET peptide cleavage; AID 1706, 2009; actives 0.14% (n = 290,000); Replicase polyprotein 1ab (Severe acute respiratory syndrome coronavirus), P0C6X7; in the data active = inhibition above about 12%
Anthrax LF inh2: Bacillus anthracis LF protease inhibitors, primary screen, biochemical, multiplex microsphere, MLPCN library | Lethal factor (Bacillus anthracis), P15917 | multiplex microsphere protease cleavage assay | inhibition, % at 10 µM | actives 0.12% (n = 360,000); note: plate controls were buffer without enzyme for full effect and enzyme alone for no effect
Starred values were filed as active, the others as inactive; ? = inconclusive; / = not tested or not shown. Cut-off read from the data, not from the text of the source, unless noted: active = inhibition above about 30%; inconclusive = no clear call, values can overlap the other calls; inactive = below that.

SMILES	BJeLR lethal	Autofluor counter	BoNT F protease	BoNT A protease	SARS 3CLpro inh	Anthrax LF inh2
Cc1ccc(N(Cc2cc(=O)[nH]c3ccccc23)C(=O)c2ccco2)cc1	1.2	23679*	1.6	-1.3	-0.1	-2.8
CC1CC(C)CN(C(=O)Cn2c(-c3nonc3N)nc3ccccc32)C1 (configuration not stated)	-4.5	4021	0.3	-0.6	2.1	-6.3
CCOC(=O)Cn1c(=O)oc2cc(S(=O)(=O)N(C)Cc3ccccc3)ccc21	4.4	4407	-0.8	0.5	2.1	-3.7
Nc1nonc1-c1noc(-c2ccccc2)n1	-5.1	20869*	8.2	6.3	-2.8	0.1
COc1ccc(NC(=O)CN(C)C(=O)c2ccc(S(=O)(=O)Nc3ccccc3F)cc2)cc1	-0.1	6796	-14.8	-4.1	/	2.0
CCCCC[C@@H](/C=C/C1C(=O)C=C[C@H]1C/C=C\CCCC(=O)OC)OC(C)=O (some centres not stated)	/	3499	-7.1	-0.4	/	-7.3
CC(C)(C)OC(=O)NCCCCCc1nnc(SCc2c(F)cccc2Cl)o1	9.1	3968	58.7*	-1.4	1.3	?
O=C(CSCc1ccc(Cl)cc1)N/N=C/c1ccc(OCC(=O)Nc2ccccc2)cc1	-3.3	3192	-12.1	-0.6	0.8	4.4
O=C(Cn1cnc2c(nnn2Cc2ccc(F)cc2)c1=O)Nc1ccccc1	-6.7	5282	-6.1	-1.9	-1.4	-3.2
COc1c(F)c(F)c(C(=O)Nc2ccc(N3CCN(Cc4ccccc4)CC3)cc2)c(F)c1F	18.4	24627*	-11.1	-3.6	4.7	-10.1
COC(=O)c1cc(NC(=O)C2COc3ccccc3O2)ccc1Cl (configuration not stated)	7.1	21646*	1.8	1.7	2.2	-0.6
CCCCn1c(Nc2ccccc2)nc2ccccc21	0.1	16689*	-3.9	-1.0	-1.1	-1.6
CC(=O)Oc1ccc(-c2cccc(C(=O)NCC(=O)O)c2)cc1	-9.0	23862*	-1.7	-1.9	-5.8	-1.2
Cc1ccc(-n2nc3c(c2NC(=O)c2ccccc2)CS(=O)(=O)C3)cc1C	-8.2	5972	0.8	-2.5	-0.1	1.9
Cc1cc(=O)oc(C)c1C(=O)NCCCN1C(C)CCCC1C (configuration not stated)	-1.5	24271*	-2.0	-2.5	-3.9	-2.0
CCOC(=O)/C(C#N)=C1\Nc2ccccc2N=C1N(CC(C)C)CC(C)C	10.3	9201	30.0	37.5*	-0.2	27.1
Cc1cc(=O)n2c(nc3ccccc32)[nH]1	2.5	24029*	-1.5	-1.5	-0.3	-1.1
Cc1ccc(NC(=O)COc2ccc(/C=N/NC(=O)CSCc3ccccc3)cc2)cc1	-2.8	22872*	-1.2	-0.5	6.0	0.2
Cc1ccc(NC(=O)c2ccc3c(c2)N(CC(=O)N2CCCCC2)C(=O)C(C)(C)O3)cc1	5.0	23135*	-2.1	-2.2	-7.8	-5.8
COc1cccc(N=Nc2ccc(O)c3ncccc23)c1	65.5*	4879	-5.9	1.5	-1.9	-2.3
CCN(CC)c1ccc2cc(-c3nnc(-c4ccncc4)o3)c(=O)oc2c1	/	24761*	5.9	3.4	-8.0	12.7
Cc1cc(Br)ccc1N1C(=O)CC(=O)NC1=O	-6.5	20409*	5.3	5.4	-2.0	-1.3
CCOC(=O)[C@@H]1[C@H]2COc3cc(OC)ccc3[C@H]2N2C(=O)N(c3ccc(C)cc3)C(=O)[C@]12C	/	3813	0.1	-0.5	/	2.4
Nn1c(SCC(=O)NCCc2ccc(F)cc2)nnc1C1CCCCC1	/	3563	6.0	1.3	/	4.4
Cn1c(SCC(=O)N2CCN(c3ccccc3)CC2)nnc1-c1ccco1	-4.4	20444*	-0.3	0.3	-1.7	-2.3
SMILES	BJeLR lethal	Autofluor counter	BoNT F protease	BoNT A protease	SARS 3CLpro inh	Anthrax LF inh2
O=C(CSc1nc2ccccc2c(=O)n1Cc1ccco1)N1CCCCCC1	16.1	21631*	-4.1	?	2.8	-12.3
COc1ccc(/C=N/NC(=O)c2ccc(=O)n(C)c2)cc1OC	-12.3	2243	-0.2	0.8	1.4	-1.2
CCN1CCN(C(=S)NCCOC)CC1	4.8	2475	5.4	0.5	-0.9	0.0
O=C(NCC1CCCO1)/C(=C/c1ccccc1F)NC(=O)c1ccccc1 (configuration not stated)	-5.7	3920	-28.8	-3.9	0.6	4.0
O=c1[nH]c(=S)n(Cc2ccc(F)cc2)c(O)c1C=NCc1cccnc1	1.3	16199*	0.4	0.7	5.6	-1.5
Cc1cc(C)c(S(=O)(=O)Nc2ccccc2C(=O)OCC(=O)NCc2ccccc2)c(C)c1	0.2	3213	-4.2	-0.3	4.3	-4.4
COc1ccc(C(CNC(=O)c2cc(C)oc2C)N2CCOCC2)cc1 (configuration not stated)	5.2	16136*	6.2	1.3	-1.3	0.7
COc1ccc(-n2cc(C(=O)O)c3ccccc3c2=O)cc1	-1.3	16517*	-2.9	-0.6	-1.6	-0.6
O=C(CN1C(=O)COc2ccccc21)N1CCc2ccccc21	-7.3	3695	20.4	0.2	-6.2	3.7
COCCn1c(SCc2nc3ccccc3c(=O)[nH]2)nnc1-c1ccncc1	3.6	16786*	-1.8	?	4.5	-1.9
O=c1[nH]c(CSc2nnc(-c3ccccc3)n2C2CCCCC2)nc2ccccc12	-10.5	22043*	2.8	2.6	3.3	0.4
CC(=O)NC(Cc1ccccc1)C(=O)N1CCN(C(=O)c2cccs2)CC1 (configuration not stated)	-5.4	16669*	-0.1	-0.5	0.6	-2.6
Cc1ccc(N2CC(C(=O)Oc3cccc(N4C(=O)CCC4=O)c3)CC2=O)cc1 (configuration not stated)	5.9	21129*	-4.0	-1.5	-5.7	-2.9
CCOc1ccc(NC(c2ccccc2)P(=O)(OC)OC)cc1 (configuration not stated)	10.7	4031	?	2.5	-2.8	-9.5
C=CCNc1nc(N(c2ccccc2)c2ccccc2)nc(-n2ccnc2)n1	-6.7	20613*	-5.6	-2.7	3.4	-0.5
O=C(NCCCN1CCOCC1)C1COc2ccccc2O1 (configuration not stated)	3.6	16494*	-5.4	-1.1	2.0	-1.7
CNC(=O)COC(=O)c1cc2c(C)nn(-c3ccc(F)cc3)c2s1	0.3	16925*	-3.1	-1.2	-0.5	-0.6
CCOC(=O)C1CCN(C(=O)CN2C(=O)c3cccnc3Oc3ccccc32)CC1	-5.8	4795	0.3	-0.7	2.4	-0.9
CCCCC1(CC)C(=O)NC(=O)NC1=Nc1ccc(OC)cc1 (configuration not stated)	-1.4	21503*	5.0	3.0	1.7	-0.6
Cc1c(NC(=O)C(=O)/C=C(/O)c2ccccc2)c(=O)n(-c2ccccc2)n1C	3.3	8686	-7.7	-0.9	2.9	-4.3
COc1ccc(-c2nnc(-c3ccc(N)cc3)o2)cc1	-6.5	9135	7.2	1.0	2.2	-5.7
